Potentiation and outcome data for 18 compounds are collected here from PubChem BioAssay.

Calls of active or inactive are those of the source.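 Rule for the calls: active = mean duplicate potentiation above the buffer control mean plus 5 SD of buffer wells; inactive = the rest.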

Chain of Potassium voltage-gated channel subfamily KQT member 2 (Rattus norvegicus) (O88943 whole entry, looked up): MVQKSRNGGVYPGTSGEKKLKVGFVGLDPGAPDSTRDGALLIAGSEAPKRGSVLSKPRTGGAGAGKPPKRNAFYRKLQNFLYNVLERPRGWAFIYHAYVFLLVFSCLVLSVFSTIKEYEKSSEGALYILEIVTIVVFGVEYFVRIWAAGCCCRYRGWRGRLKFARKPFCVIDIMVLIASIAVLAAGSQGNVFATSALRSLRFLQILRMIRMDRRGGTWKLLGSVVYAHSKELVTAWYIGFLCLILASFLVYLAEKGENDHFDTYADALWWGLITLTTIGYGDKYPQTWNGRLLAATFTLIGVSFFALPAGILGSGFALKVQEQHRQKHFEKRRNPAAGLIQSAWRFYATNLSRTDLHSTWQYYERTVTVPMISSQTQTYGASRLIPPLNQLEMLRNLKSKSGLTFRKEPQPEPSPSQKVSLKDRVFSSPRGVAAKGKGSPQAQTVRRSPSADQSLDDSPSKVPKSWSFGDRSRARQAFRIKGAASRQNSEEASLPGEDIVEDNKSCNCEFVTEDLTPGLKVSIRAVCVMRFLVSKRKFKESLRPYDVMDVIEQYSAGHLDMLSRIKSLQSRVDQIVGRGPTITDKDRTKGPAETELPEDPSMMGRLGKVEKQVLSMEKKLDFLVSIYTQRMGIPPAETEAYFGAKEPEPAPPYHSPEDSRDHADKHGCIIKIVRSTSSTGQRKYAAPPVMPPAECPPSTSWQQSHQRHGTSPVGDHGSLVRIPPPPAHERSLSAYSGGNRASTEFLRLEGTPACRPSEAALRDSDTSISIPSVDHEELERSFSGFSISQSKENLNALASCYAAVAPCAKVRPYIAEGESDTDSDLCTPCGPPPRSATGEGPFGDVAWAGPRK

The assay addresses Potassium voltage-gated channel subfamily KQT member 2 (Rattus norvegicus) (UniProt O88943). The assay is described as follows: rat KCNQ2 channel potentiation, selectivity assay for KCNQ1 potentiator project, KCNQ2-CHO-K1 cells (AID 493009).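 Note: assay conditions were tuned for KCNQ1 rather than KCNQ2 modulators; signal is max minus min fluorescence divided by baseline after thallium stimulus.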 As to conditions: FluxOR thallium flux fluorescence, at 10 µM; active compounds read high, scaled: buffer 0, activator control 100.
Turning to `CCCCOC(=O)c1ccc(NC(=S)NC(=O)c2c(Cl)cnn2C)cc1`, the potentiation was 160% (active).
With `O=C(NCc1cccc(Cl)c1)c1cccc(OC2CCN(C(=O)C3CC3)CC2)c1`, the outcome was inactive.
`CS(=O)(=O)N1CCN(c2ccccc2NC(=O)CSc2nnc(-c3ccco3)o2)CC1`: the outcome was inactive.
For the compound `Cc1noc(C)c1COc1ccc(CC(=O)NCc2ccccc2)cc1`, the result was inactive.
On to `N#Cc1ccccc1Oc1ccccc1C=O`, for which the potentiation is 160% (active).
For `C=CCCCN(Cc1ccccc1)S(=O)(=O)c1ccccc1Br`, the result was inactive.
Regarding `Cc1ccccc1-n1c(C)cc(/C=N/NC(=O)c2ccncc2)c1C`, the potentiation was 165% (active).
As to `O=C(NC(=S)N1CCCCCC1)c1ccc(Cl)cc1Cl`, the potentiation was 158% (active).
The same measure, in the same setting: for `COc1ccc(N=Nc2ccc(O)c3ncccc23)cc1` the value was 249% (active).
With `O=C(CN1CCOCC1)N1CCN(c2nnc(-c3ccccc3)c3ccccc23)CC1`, the result was inactive.
On the same count and under the same terms, the result for `CCS(=O)(=O)Nc1ccc(C(=O)CC2(O)C(=O)Nc3ccccc32)cc1` (stereo not drawn) reads “inactive”.
As to `N#CC(c1cccc(Cl)c1)c1ccc2c(C(F)(F)F)cc(C(F)(F)F)nc2n1` (stereo not drawn), the potentiation is 298% (active).
On the same count and under the same terms, for `Cc1[nH]c(-c2ccccn2)nc(=S)c1Cl` the value was 262% (active); for `CCCCCCCCCCCC(=O)NC(Cc1ccc(OC)c([N+](=O)[O-])c1)C(=O)O` (stereo not drawn), 349% (active); for `S=c1nc[nH]c2c1sc1nc(-c3ccccc3)c3c(c12)CCCC3`, 499% (active).
The same measure, in the same setting: the result for `CCSc1nc(=S)cc(C)[nH]1` reads 388% (active).
As to `CCSc1nnc(NS(=O)(=O)c2ccc(OC)cc2)s1`, the result was inactive.
Same read-out and setting: for `CN1CCN(c2nc(-c3cccs3)cc(C(F)(F)F)n2)CC1` the value was “inactive”.
